# In the library only some 19% were active in any assay of this set; here they are far more common.
# HT1080-NT tox – kills 2HG-producing HT-1080-NT fibrosarcoma cells. HT-1080-NT fibrosarcoma viability, CellTiter-Glo ATP luminescence, 48 h. Potency, µM (series often up to 46.1 µM), without a hit: at the highest dose activity, negative = less viability, most hits filed as cytotoxic. actives 1.6% (n = 360,000);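 also: NT is the 2HG producing partner of a matched IDH1 knockdown line; potency is read from the fitted curve at half-maximal effect; 0% = DMSO-treated cells and -100% = media-only wells without cells; nearly all actives have a fitted effect of over 55% in size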
#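 HT-1080-NT; 750 cells/well; 5% FBS RPMI; 48 h compound, 37 degrees C; CellTiter-Glo luminescence; curve fitting and curve-class assignment.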
# HT1080 IDH1KD tx – toxicity to HT-1080 IDH1 knockdown cells (counter line); Potency, µM (top dose mostly 46.1 µM), for inactives: at the top dose activity, negative = toxicity, most hits filed as cytotoxic; AID 686971; actives 2% (n = 360,000); HT-1080 IDH1 knockdown viability, ATP luminescence, 48 h;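 also: potency is read from the fitted curve at half-maximal effect; 0% = DMSO wells and -100% = cell-free medium wells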
#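 % activity derives from luminescence (CellTiter-Glo), normalised to DMSO and no-cell wells. HT-1080-IDH1KD cells, 750/well, had 48 h compound exposure at 37 °C.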
# IL1B secr inh – inflammasome signaling inhibition, IL-1 beta readout | THP-1 LPS/ATP IL-1B secretion, AlphaLISA, 16 h; hits give low values | activity change, % at 57.5 µM | actives 4.7% (n = 360,000) | AID 743279; in the data active = activity change below about -50%; inconclusive = mostly about -30% to -49%
#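 Secreted IL-1B measured by AlphaLISA bead assay after 16 h compound exposure of THP-1 cells; compounds (final up to 57.5 uM) added 1 h before LPS (250 ng/mL) and ATP (1.25 mM) stimulation; lower signal means less secretion.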
# TDP1 cell CPT – DT40-hTDP1 cell growth loss with CPT. Potency, µM (doses to about 46.2 µM), without a hit: at the top dose activity change, negative = growth inhibition, usual class: inhibitors. chicken DT40 Tdp1-/-;hTDP1 cells + 20 nM CPT, ATP luminescence, 48 h. actives 12% (n = 420,000); also: potency is read from the fitted curve at half-maximal effect; nearly all actives have a fitted effect of over 55% in size
#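 Cell growth measured by CellTiter-Glo luminescence after a minimum 48 h, 37 C compound exposure with 20 nM CPT in Tdp1-knockout DT40 cells stably expressing hTDP1, seeded 400/well; qHTS titration format.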
# DT40 TDP1 no CPT – qHTS for Inhibitors of human tyrosyl-DNA phosphodiesterase 1 (TDP1): qHTS in cells in absence of CPT. DT40 Tdp1-/- hTDP1 cells, no CPT, ATP luminescence, 48 h. Potency, µM (series often up to 46.2 µM), without a hit: at the highest dose activity change, negative = growth inhibition, hits mostly inhibitors. actives 15% (n = 420,000). AID 686978, 2013; also: potency is read from the fitted curve at half-maximal effect; nearly all actives have a fitted effect of over 55% in size
#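 Readout: luminescence from CellTiter-Glo after 30 min in the dark at RT. Cells: DT40 Tdp1-/- with stable hTDP1, 400/well. Exposure: compounds alone, ≥48 hr, 37 °C.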
# * marks the source's active call; other numbers are inactive results; ? = inconclusive; / = not tested or not shown. Unless noted, calls follow the shape of the dose curve; as a rule, active = well fitted curve in the direction sought with a large enough effect; inconclusive = small, poorly fitted or top-dose-only effect, or another doubt; inactive = no such curve, though single readings can be large; an effect the other way counts as inactive or inconclusive. Unless noted, % is scaled to controls: 0 for no effect and ±100 for the full control effect.
SMILES,HT1080-NT tox,HT1080 IDH1KD tx,IL1B secr inh,TDP1 cell CPT,DT40 TDP1 no CPT
Cc1cc(N2C(=O)c3ccc(C(=O)Nc4ccc(CC(=O)O)cc4)cc3C2=O)no1,-4%,0%,-22,0%,20%
CSCCC(NC(=O)c1ccccc1Br)C(=O)NNC(=O)c1ccco1 (stereo unspecified),3%,1%,15,?,-3%
CCCCOc1ccc(NC(=O)C(=O)NCCCn2ccnc2)cc1,-1%,10%,10,?,18µM*
CCn1cc(SCC(=O)NCC2CCCO2)c2ccccc21 (stereo unspecified),0%,8%,-6,-12%,-7%
O=C(NC1CCCCC1)C(c1ccc(F)cc1)N(Cc1ccc2c(c1)OCO2)C(=O)c1cnsn1 (stereo unspecified),14%,4%,-15,?,?
COc1ccc(Cc2c(-c3cccc(Cl)c3)nc3cc(C)c(Br)c(C)n23)c(C)c1,-10%,-19%,38,-23%,?
CCCCN(C=O)c1c(CC)nc2c(OCc3cccc(Cl)c3)cccn12,-4%,-22%,14,?,?
CC(C)c1nc(SCC(=O)Nc2cccc(C(F)(F)F)c2)c2c(=O)n(C)c(=O)n(C)c2n1,13%,2%,0,4.6µM*,3.7µM*
CSCC[C@H](NC(=O)c1ccc(Cl)c([N+](=O)[O-])c1)c1nc2ccccc2[nH]1,?,?,-102*,?,?
Cc1cc(C)nc(Nc2nc(C(N)CCc3ccccc3)cs2)n1 (stereo unspecified),?,?,-21,?,21µM*
Cc1c(CC(=O)NCc2ccccc2)c(=O)oc2c(C)c(O)ccc12,/,/,/,13µM*,13µM*
Cc1ccc(NC(=O)C(C)c2ccc([N+](=O)[O-])cc2)cc1Cl (stereo unspecified),?,?,-104*,?,?
CCS(=O)(=O)Nc1cccc(-c2ccc3nnc(-c4cccnc4)n3n2)c1,-17%,-24%,-54*,21µM*,?
CCN(c1ccccc1)S(=O)(=O)c1ccc(C(=O)N2CCN(c3ccccc3F)CC2)cc1,0%,13%,-5,?,21µM*
O=C(CCc1nnc2n(Cc3ccccc3)c(=O)c3ccccc3n12)NCCCN1CCCCC1,3%,1%,-14,-15%,3%
COc1ccc([C@H]2CC(=O)C[C@@H](CCn3cc(-c4ccc(F)cc4)nn3)O2)cc1,4%,2%,156,-4%,-14%
CC(/C=C/c1ccc(O)cc1)=N/O,-2%,-5%,-24,15µM*,21µM*
CC(C)(C)n1nnnc1C(c1ccc(C(F)(F)F)cc1)N(Cc1ccccc1)Cc1ccco1 (stereo unspecified),?,-28%,-12,21µM*,?
N#Cc1ccc(CSc2nnc(-c3ccccc3)n2Cc2ccco2)cc1,-9%,?,-28,?,29µM*
CC(C)COc1ccc(C(=O)N(Cc2ccco2)C2CCS(=O)(=O)C2)cc1 (stereo unspecified),-1%,-2%,2,?,16µM*
COC(=O)[C@@]12C[C@@H](CC(=O)NCC34CC5CC(CC(C5)C3)C4)C(=O)N(Cc3ccccc3)C1=CCC(C)(C)C2,?,?,-29,?,21µM*
COc1ccc(OC)c(/C(O)=C/C(=O)C(=O)Nc2ccccc2OC)c1,4%,1%,21,?,18µM*
COc1ccccc1N1CCN(S(=O)(=O)c2ccc(-n3cnnn3)cc2)CC1,0%,7%,-4,?,?
CCC1NC(=O)c2cc3ccccc3cc2-n2c1nc1cc(C)cc(C)c1c2=O (stereo unspecified),-1%,-5%,15,18µM*,4.1µM*
O=C(CNC(=O)c1ccncc1)N/N=C/c1cc(Br)ccc1O,0%,3%,53,-28%,-5%
SMILES,HT1080-NT tox,HT1080 IDH1KD tx,IL1B secr inh,TDP1 cell CPT,DT40 TDP1 no CPT
CCOC(=O)C1CCN(C(=O)C2CCCN(c3ncnc4c3nc3n4CCCCC3)C2)CC1 (stereo unspecified),12%,6%,-5,?,18µM*
CCOc1ccc2cc(C#N)c(SCC(=O)N3CCC(C)CC3)nc2c1,-3%,1%,-3,?,21µM*
Cc1ncc(CO)c(C=O)c1O,/,/,/,6%,-12%
CC(C)N(C(=O)Cn1c(=O)oc2ccccc21)c1ccccc1,1%,-1%,16,-2%,-25%
O=C1N[C@@H](c2ccccc2)COC(=O)[C@@H](Cc2ccc(F)cc2)C/C=C\C[C@H]1CC(=O)N(CCO)Cc1ccccc1,?,?,?,15µM*,10µM*
CCN1C(=O)/C(=C\C=C2/C=CC=CN2CC)SC1=S,-19%,-18%,?,?,29µM*
O=C(O)c1cccc(-c2csc(C(O)(c3ccccc3)C(F)(F)F)n2)c1 (stereo unspecified),17%,5%,-9,2%,-6%

# Bioassay records: PubChem, National Center for Advancing Translational Sciences (NCATS)
